Measurements published in ChEMBL document CHEMBL1961873, “Compounds: GSK PKIS; Assays: Nanosyn kinase panel” (2012).

Tests used:
[1] = target: Calcium/calmodulin-dependent protein kinase type II subunit alpha (Homo sapiens) (UniProt Q9UQM7); details: at 1 µM;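 note: reported value is a mean percent inhibition of CAMK2A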
[2] = target: Calcium/calmodulin-dependent protein kinase type II subunit delta (Homo sapiens) (UniProt Q13557); details: at 0.1 µM
[3] = target: Calcium/calmodulin-dependent protein kinase type II subunit delta (Homo sapiens) (UniProt Q13557); details: at 1 µM
[4] = target: T1, Calcium/calmodulin-dependent protein kinase type IV (Homo sapiens) (UniProt Q16566); details: at 0.1 µM
T1 sequence (whole entry): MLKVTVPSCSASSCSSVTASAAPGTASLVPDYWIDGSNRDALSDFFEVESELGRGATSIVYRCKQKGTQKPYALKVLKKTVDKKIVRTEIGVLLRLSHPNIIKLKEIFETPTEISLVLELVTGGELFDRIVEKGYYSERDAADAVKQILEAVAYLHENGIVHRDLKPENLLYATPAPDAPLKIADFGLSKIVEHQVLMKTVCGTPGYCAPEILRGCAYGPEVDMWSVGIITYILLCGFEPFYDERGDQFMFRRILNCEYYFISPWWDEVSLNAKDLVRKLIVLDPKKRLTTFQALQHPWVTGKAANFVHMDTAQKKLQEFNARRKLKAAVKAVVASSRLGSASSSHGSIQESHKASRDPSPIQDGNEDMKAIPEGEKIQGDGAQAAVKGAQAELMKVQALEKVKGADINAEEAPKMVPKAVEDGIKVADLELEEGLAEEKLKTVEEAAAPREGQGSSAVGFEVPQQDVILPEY

[5] = target: T1, Calcium/calmodulin-dependent protein kinase type IV (Homo sapiens); details: at 1 µM
[6] = target: T2, Serine/threonine-protein kinase Chk1 (Homo sapiens) (UniProt O14757); details: at 0.1 µM
T2 sequence (whole entry): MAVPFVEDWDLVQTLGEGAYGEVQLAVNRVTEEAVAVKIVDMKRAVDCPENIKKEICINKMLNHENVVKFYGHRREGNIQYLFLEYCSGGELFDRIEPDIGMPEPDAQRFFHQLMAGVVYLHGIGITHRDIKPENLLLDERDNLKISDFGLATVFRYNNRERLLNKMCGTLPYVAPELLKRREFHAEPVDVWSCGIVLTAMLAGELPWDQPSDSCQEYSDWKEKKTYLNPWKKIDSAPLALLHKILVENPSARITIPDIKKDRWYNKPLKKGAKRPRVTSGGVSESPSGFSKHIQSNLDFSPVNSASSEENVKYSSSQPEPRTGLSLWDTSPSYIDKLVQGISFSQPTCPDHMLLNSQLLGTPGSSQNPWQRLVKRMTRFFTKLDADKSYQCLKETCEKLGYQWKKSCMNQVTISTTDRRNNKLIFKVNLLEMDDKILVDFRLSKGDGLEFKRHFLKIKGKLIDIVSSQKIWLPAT

[7] = target: T2, Serine/threonine-protein kinase Chk1 (Homo sapiens); details: at 1 µM
[8] = target: Serine/threonine-protein kinase Chk2 (Homo sapiens) (UniProt O96017); details: at 0.1 µM
Serine/threonine-protein kinase Chk2 (Homo sapiens), sequence (O96017 whole entry): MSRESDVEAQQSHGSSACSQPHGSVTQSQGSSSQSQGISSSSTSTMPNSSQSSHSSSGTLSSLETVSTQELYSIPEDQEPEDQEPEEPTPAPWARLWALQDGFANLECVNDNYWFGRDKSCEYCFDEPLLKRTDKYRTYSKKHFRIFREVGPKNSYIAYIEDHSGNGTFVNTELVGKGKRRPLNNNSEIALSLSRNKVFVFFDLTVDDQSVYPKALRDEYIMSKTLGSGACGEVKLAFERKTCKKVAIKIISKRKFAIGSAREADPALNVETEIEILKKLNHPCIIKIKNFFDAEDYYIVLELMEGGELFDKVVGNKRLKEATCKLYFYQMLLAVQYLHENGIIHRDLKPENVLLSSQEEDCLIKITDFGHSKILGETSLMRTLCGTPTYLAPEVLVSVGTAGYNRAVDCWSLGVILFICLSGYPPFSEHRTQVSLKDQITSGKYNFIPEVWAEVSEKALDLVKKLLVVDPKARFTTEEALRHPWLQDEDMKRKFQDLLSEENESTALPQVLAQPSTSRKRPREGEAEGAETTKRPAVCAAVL

[9] = target: Serine/threonine-protein kinase Chk2 (Homo sapiens) (UniProt O96017); details: at 1 µM
[10] = target: Death-associated protein kinase 1 (Homo sapiens) (UniProt P53355); details: at 0.1 µM
Death-associated protein kinase 1 (Homo sapiens), sequence (P53355 whole entry, looked up): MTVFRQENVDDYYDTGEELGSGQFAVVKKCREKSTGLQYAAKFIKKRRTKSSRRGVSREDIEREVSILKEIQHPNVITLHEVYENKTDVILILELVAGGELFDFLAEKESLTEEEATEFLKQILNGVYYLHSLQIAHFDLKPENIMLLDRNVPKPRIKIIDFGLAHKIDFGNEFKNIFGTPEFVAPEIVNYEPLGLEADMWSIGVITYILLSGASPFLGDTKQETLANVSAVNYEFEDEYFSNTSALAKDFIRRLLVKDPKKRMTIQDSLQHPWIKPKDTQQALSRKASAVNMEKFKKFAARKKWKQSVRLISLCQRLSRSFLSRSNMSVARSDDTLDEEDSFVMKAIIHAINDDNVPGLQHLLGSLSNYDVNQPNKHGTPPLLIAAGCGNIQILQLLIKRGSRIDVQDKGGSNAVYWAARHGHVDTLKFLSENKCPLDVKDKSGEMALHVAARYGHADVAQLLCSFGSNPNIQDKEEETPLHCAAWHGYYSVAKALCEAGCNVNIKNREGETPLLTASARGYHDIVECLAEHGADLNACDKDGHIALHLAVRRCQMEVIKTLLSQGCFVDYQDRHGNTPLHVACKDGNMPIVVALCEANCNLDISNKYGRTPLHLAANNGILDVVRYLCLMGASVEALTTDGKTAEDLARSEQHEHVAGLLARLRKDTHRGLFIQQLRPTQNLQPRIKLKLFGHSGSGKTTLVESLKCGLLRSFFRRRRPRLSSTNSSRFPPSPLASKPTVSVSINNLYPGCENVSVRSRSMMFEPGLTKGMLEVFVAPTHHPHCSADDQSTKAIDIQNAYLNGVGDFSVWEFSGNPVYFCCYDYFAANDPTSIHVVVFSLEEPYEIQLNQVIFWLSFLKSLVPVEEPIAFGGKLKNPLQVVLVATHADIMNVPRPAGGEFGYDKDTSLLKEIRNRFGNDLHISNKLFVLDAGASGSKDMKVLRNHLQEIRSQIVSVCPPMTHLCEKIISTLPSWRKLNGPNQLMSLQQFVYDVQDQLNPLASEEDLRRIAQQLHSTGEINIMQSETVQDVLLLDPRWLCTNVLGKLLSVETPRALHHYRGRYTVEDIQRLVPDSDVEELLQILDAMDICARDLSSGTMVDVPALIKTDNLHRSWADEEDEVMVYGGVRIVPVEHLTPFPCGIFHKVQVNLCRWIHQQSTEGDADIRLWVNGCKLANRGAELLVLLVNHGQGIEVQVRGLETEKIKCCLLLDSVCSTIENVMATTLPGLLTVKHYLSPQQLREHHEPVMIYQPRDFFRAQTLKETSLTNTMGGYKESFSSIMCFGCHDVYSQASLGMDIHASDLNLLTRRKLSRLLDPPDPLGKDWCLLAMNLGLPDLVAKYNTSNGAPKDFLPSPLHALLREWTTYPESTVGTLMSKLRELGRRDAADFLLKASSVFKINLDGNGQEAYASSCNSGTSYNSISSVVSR

[11] = target: Death-associated protein kinase 1 (Homo sapiens) (UniProt P53355); details: at 1 µM
[12] = target: T3, Serine/threonine-protein kinase DCLK2 (Homo sapiens) (UniProt Q8N568); details: at 0.1 µM
T3 sequence (whole entry): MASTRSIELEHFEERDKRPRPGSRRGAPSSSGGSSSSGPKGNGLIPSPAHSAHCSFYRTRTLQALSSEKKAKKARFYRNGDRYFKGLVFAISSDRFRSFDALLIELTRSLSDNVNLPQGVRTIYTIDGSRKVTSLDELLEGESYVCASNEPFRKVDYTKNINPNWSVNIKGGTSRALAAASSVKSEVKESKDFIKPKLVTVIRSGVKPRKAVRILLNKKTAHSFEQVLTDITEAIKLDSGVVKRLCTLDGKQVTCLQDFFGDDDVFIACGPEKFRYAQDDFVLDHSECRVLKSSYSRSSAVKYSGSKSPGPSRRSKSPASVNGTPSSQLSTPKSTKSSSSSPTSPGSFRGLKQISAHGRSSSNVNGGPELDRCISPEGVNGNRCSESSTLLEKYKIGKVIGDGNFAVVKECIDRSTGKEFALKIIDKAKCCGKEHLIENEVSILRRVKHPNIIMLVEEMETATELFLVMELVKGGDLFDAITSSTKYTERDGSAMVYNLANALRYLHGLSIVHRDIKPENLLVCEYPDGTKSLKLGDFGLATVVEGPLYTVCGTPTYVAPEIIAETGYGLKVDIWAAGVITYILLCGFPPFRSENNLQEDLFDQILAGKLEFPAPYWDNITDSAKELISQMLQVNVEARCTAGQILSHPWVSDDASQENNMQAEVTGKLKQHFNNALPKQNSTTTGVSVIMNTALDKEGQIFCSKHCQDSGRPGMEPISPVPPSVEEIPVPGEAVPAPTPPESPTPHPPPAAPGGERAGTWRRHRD

[13] = target: T3, Serine/threonine-protein kinase DCLK2 (Homo sapiens); details: at 1 µM
[14] = target: MAP kinase-activated protein kinase 2 (Homo sapiens) (UniProt P49137); details: at 0.1 µM
MAP kinase-activated protein kinase 2 (Homo sapiens), sequence (P49137 whole entry, looked up): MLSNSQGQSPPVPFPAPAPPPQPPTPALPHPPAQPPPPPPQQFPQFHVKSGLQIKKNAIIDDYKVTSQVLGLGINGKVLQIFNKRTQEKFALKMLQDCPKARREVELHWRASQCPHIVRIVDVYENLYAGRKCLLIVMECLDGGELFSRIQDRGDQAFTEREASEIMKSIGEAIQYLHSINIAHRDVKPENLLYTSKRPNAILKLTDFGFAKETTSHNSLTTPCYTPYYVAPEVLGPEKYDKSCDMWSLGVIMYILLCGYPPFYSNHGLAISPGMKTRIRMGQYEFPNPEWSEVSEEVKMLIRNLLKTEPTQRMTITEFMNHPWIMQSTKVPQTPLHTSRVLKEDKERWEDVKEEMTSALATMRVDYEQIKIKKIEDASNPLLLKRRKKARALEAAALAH

[15] = target: MAP kinase-activated protein kinase 2 (Homo sapiens) (UniProt P49137); details: at 1 µM
[16] = target: MAP kinase-activated protein kinase 3 (Homo sapiens) (UniProt Q16644); details: at 0.1 µM
[17] = target: MAP kinase-activated protein kinase 3 (Homo sapiens) (UniProt Q16644); details: at 1 µM
[18] = target: Serine/threonine-protein kinase MARK1 (Homo sapiens) (UniProt Q9P0L2); details: at 0.1 µM
Serine/threonine-protein kinase MARK1 (Homo sapiens), sequence (Q9P0L2 whole entry, looked up): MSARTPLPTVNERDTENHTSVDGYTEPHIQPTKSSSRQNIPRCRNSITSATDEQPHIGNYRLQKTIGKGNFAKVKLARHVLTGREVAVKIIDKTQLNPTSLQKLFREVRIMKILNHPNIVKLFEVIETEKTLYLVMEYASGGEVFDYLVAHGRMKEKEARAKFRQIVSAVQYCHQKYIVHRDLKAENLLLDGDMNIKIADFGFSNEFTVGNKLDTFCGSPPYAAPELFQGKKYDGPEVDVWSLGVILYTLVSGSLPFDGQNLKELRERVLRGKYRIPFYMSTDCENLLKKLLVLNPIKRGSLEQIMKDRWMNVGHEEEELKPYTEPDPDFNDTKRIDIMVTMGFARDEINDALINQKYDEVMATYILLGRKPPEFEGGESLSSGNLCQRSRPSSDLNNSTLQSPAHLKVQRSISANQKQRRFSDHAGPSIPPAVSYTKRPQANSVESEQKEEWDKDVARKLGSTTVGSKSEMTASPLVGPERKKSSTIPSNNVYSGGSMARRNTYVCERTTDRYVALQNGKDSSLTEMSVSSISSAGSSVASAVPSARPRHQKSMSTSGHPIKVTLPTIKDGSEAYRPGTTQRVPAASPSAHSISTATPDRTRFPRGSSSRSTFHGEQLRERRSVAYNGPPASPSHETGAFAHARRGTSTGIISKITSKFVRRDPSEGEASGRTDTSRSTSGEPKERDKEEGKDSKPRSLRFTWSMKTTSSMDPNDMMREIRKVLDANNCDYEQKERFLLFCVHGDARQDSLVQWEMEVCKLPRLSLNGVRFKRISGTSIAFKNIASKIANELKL

[19] = target: Serine/threonine-protein kinase MARK1 (Homo sapiens) (UniProt Q9P0L2); details: at 1 µM
[20] = target: MAP/microtubule affinity-regulating kinase 3 (Homo sapiens) (UniProt P27448); details: at 0.1 µM;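 note: mean percent inhibition of MARK3 kinase activity, measured within the GSK PKIS screening panel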
MAP/microtubule affinity-regulating kinase 3 (Homo sapiens), sequence (P27448 whole entry, looked up): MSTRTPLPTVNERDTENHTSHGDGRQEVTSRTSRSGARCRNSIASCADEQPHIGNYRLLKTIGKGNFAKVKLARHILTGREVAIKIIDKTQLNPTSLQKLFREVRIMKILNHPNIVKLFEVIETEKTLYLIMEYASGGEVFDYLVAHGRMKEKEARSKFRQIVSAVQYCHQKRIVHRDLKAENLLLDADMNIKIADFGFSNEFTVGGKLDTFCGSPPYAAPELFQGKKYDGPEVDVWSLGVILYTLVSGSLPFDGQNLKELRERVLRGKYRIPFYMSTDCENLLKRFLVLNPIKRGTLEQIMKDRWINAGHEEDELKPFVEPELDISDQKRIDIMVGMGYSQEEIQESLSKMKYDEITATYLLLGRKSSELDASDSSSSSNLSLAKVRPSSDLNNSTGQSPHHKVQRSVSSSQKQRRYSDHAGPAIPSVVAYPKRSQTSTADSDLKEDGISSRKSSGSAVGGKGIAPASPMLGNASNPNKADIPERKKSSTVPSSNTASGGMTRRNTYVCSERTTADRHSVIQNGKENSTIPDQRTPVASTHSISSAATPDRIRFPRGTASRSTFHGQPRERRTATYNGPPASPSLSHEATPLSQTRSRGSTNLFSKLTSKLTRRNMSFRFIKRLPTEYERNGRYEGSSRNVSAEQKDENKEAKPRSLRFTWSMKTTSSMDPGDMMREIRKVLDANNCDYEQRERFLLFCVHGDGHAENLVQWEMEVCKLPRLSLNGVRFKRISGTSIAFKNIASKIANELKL

Calcium/calmodulin-dependent protein kinase type II subunit delta (Homo sapiens), sequence (Q13557 whole entry): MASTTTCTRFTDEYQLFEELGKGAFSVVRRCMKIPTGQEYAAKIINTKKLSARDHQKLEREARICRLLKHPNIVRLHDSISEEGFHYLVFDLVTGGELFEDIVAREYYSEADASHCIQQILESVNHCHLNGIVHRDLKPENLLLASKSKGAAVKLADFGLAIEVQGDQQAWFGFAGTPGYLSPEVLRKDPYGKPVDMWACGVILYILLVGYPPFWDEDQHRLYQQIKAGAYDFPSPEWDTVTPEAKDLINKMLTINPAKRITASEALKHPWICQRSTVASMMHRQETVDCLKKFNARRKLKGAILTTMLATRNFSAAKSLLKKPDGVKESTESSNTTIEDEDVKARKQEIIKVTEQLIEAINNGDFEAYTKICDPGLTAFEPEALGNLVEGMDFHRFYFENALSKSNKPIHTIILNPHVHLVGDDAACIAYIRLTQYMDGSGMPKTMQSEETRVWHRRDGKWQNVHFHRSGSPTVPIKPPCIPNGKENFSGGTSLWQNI
Calcium/calmodulin-dependent protein kinase type II subunit alpha (Homo sapiens), sequence (Q9UQM7 whole entry): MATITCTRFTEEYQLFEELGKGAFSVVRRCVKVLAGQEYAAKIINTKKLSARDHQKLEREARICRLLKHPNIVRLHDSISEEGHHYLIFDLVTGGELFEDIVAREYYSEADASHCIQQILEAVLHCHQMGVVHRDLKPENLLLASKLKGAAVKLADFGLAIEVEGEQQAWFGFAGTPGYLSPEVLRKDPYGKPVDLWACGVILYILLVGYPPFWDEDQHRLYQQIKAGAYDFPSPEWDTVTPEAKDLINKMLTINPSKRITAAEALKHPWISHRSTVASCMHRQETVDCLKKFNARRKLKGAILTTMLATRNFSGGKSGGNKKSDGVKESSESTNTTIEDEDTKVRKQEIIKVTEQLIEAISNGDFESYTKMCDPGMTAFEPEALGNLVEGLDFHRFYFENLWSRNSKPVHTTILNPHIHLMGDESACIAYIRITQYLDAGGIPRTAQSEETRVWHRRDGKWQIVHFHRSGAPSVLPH

SMILES | inhibition [1] [%] | inhibition [2] [%] | inhibition [3] [%] | inhibition [4] [%] | inhibition [5] [%] | inhibition [6] [%] | inhibition [7] [%] | inhibition [8] [%] | inhibition [9] [%] | inhibition [10] [%] | inhibition [11] [%] | inhibition [12] [%] | inhibition [13] [%] | inhibition [14] [%] | inhibition [15] [%] | inhibition [16] [%] | inhibition [17] [%] | inhibition [18] [%] | inhibition [19] [%] | inhibition [20] [%]
CN(C)CCNC(=O)Nc1ccc(N(C)c2ccnc(Nc3ccc(CS(C)(=O)=O)cc3)n2)cc1 | 4.63 | 4.54 | 5.02 | 0.83 | -0.68 | 3.83 | 0.79 | 3.72 | 11.9 | 3.93 | 4.89 | 2.39 | 1.2 | 1.53 | 1.45 | 2.22 | 2.99 | 4.47 | 9.32 | 6.51
COc1cccc(Nc2nccc(-c3cnn4ncccc34)n2)c1 | 13.8 | 6.9 | 35.4 | -0.56 | -1.54 | -2.67 | 3.93 | 1.92 | 11.2 | -0.58 | 0.16 | -2.05 | 2.73 | 1.39 | -0.06 | 2.8 | 2.89 | 4.15 | 27.7 | 4.03
N#Cc1cccc(Nc2ncc(-c3ccccc3)o2)c1 | 1.79 | 0.08 | 2.56 | -2.03 | -2.55 | 0.93 | 2.48 | 1.04 | 2.58 | 2.18 | 2.82 | -0.77 | 0.28 | 0.9 | 1.11 | -0.02 | 2.79 | 1.98 | 5.43 | -0.93
OCCCNc1nccc(-c2c(-c3ccc(F)cc3)nn3cc(C(F)(F)F)ccc23)n1 | 3.74 | 2.44 | 6.94 | 0.82 | 1.44 | -0.5 | -1.18 | 2.3 | 2.83 | -0.68 | 1.04 | 0.89 | 2.29 | 0.94 | 0.71 | 30.2 | 36.3 | 0.69 | 3.09 | 0.94
O=C(O[C@H]1CN[C@H](C#Cc2cc3ncnc(Nc4ccc5c(ccn5Cc5cc(F)ccc5F)c4)c3s2)C1)N1CCOCC1 | 3.57 | 4.06 | 3.62 | 0.33 | 1.34 | -1.01 | -1.69 | -0.02 | 6.4 | -3.56 | -3.4 | 1.07 | -1.18 | -0.3 | -1.2 | -1.09 | -1.03 | 4.09 | 3.3 | 1.37
COc1cc(N2CCN(C(C)C)CC2)ccc1Nc1nc(Nc2cccc3ncccc23)c2cc[nH]c2n1 | 1.11 | -0.04 | 9.94 | 1.22 | 4.44 | 0.3 | 1.78 | -0.49 | 4.32 | -1.26 | -1.59 | -1.36 | -0.27 | -0.17 | -0.87 | -0.09 | 0.19 | 0.48 | 2.18 | 0.2
